# Compound activity deposited in PubChem BioAssay by several laboratories.
# In the library only some 1.4% were active in any assay of this set; here they are far more common.
# EBV gp42 inh: inhibitors of Epstein-Barr virus glycoprotein 42. Q1HVG2. Fluorescence polarization binding assay, mP read-out. inhibition, % (tested at 21.74 µM). 220,000 compounds, 0.42% hits; in the data active = inhibition above about 50%
# Target sequence (Q1HVG2 whole entry, looked up): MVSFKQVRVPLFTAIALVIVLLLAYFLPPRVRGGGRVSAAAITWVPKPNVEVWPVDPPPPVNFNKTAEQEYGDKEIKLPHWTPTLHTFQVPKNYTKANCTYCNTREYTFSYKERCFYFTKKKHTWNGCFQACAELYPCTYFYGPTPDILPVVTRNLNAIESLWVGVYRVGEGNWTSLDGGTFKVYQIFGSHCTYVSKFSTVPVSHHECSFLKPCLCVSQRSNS
# GLD-1 RNA inh: GLD-1-TGE RNA interaction inhibition (C. elegans) | Q17339 | inhibition, % at 5.96 µM | purified GLD-1 + fluorescein TGE RNA, fluorescence polarization | 320,000 compounds, 0.44% hits | AID 2280;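 active = percent inhibition above a per-plate cutoff, the plate mean of test compounds plus 3 SD, cut at about 30% in these data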;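 also: 0% = DMSO wells with GLD-1 and probe and 100% = wells lacking GLD-1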
# MCL1-BIM inh: inhibitors of human MCL1 binding to BIM-BH3 peptide | Q07820 | GST-MCL1 / FITC-Bim-BH3 fluorescence polarization | inhibition, % at 10.9 µM | 320,000 compounds, 0.68% hits | AID 2057;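 active = inhibition above the mean inhibition of all tested compounds plus 3 SD, set per campaign, cut at about 40% in these data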;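 also: 0% = DMSO wells and 100% = unlabeled Bim-BH3 peptide control; higher means more loss of mP so more displacement of Bim peptide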
# Target sequence (Q07820 whole entry, looked up): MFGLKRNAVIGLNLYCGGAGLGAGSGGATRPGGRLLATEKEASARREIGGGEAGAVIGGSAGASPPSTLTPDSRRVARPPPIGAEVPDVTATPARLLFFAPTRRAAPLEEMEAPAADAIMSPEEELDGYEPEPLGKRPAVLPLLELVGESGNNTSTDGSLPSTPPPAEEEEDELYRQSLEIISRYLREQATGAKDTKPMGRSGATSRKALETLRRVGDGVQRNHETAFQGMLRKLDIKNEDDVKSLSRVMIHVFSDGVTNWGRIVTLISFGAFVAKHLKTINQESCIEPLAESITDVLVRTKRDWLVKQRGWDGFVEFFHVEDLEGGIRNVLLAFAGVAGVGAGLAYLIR
# MEX-5 binding: C. elegans MEX-5 TCR-2 RNA binding activity; Q9XUB2; activity score (negative = inhibition of binding), % at 10 µM; 300,000 compounds, 0.38% hits; MEX-5/FITC-TCR2 RNA binding, fluorescence polarization; active compounds read low;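 active = inhibition past about -25% in most replicates, and total fluorescence under double the plate's negative control median, limit read from the data; inconclusive = replicates evenly split on the limit, or fluorescence at least double controls; inactive = too little inhibition in most replicates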;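 also: 0% = DMSO and -100% = 5 µM competing unlabeled TCR2 RNA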
# BCLXL inh: inhibitors of human Bcl-xL; Q07817; GST-Bcl-xL / FITC-Bim BH3 peptide fluorescence polarization; inhibition, % at 10.9 µM; 320,000 compounds, 0.7% hits;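 active = inhibition above the mean of all tested compounds plus 3 SD, cutoff set per campaign, cut at about 30% in these data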;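 also: 0% = DMSO wells and 100% = unlabeled Bim-BH3 peptide competitor; inhibitors lower millipolarization by displacing the labeled peptide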
# eLon inh: inhibitors of E. coli Lon protease | P0A9M0 | purified E. coli Lon protease, fluorescence polarization | inhibition, % at 7.94 µM | 360,000 compounds, 0.42% hits; in the data active = inhibition above about 13%, passing the limit was not always enough;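 also: 0% = enzyme with probe and DMSO and 100% = no enzyme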
# BCLXL inh confirm: Bcl-xL (human) inhibition, MCL1 counter-screen confirmation | shares compounds with MCL1-BIM inh | GST-Bcl-xL / FITC-Bim BH3 peptide FP binding | inhibition, % at 10.9 µM | 1,700 compounds, 54% hits;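 active = inhibition above a cutoff equal to the mean inhibition of all tested compounds plus 3 SD, cut at about 30% in these data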;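 also: 0% = DMSO wells and 100% = unlabeled Bim BH3 control peptide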
# MCL1 BIM confirm: confirmation of human MCL1 and BIM-BH3 interaction inhibitors. 1,700 compounds, 61% hits. GST-MCL1 / FITC-Bim-BH3 fluorescence polarization. inhibition, % at 10.9 µM. shares compounds with MCL1-BIM inh;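 active = inhibition above the average of all tested compounds plus 3 SD, cut at about 40% in these data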;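 also: 0% = DMSO wells and 100% = unlabeled Bim-BH3 control peptide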
# * = called active by the depositor; ? = inconclusive; . = no result shown.
SMILES,EBV gp42 inh,GLD-1 RNA inh,MCL1-BIM inh,MEX-5 binding,BCLXL inh,eLon inh,BCLXL inh confirm,MCL1 BIM confirm
COc1ccc2nc(N3CCCC3)c(C#N)cc2c1,127*,49*,67*,3,74*,0,115*,130*
CC(C)c1ccc(NC(=O)CSc2n[nH]c(=O)n2-c2cccnc2)cc1,.,3,3,1,6,4,.,.
O=C(O)C1Nc2c(O)cc(Cl)c([N+](=O)[O-])c2C2C=CCC12 (centres undefined),87*,6,101*,-60*,78*,-9,43*,101*
CN1C(=O)/C(=C/c2ccccc2Cl)Sc2ccc(C(=O)NCc3cccnc3)cc21,0,7,-3,-4,2,-7,.,.
CC1=C(C(=O)OC2CCCCC2)C(c2ccc(F)cc2)NC(=O)N1 (centres undefined),.,0,1,1,0,-1,.,.
CC(=O)Nc1ccc(N/C=C2/CCCC2=O)cc1,-23,-2,80*,-3,8,5,1,-2
O=C(c1ccc(O)cc1)c1ccc(O)cc1O,13,3,12,-7,6,1,.,.
Cc1ccc(NC(=O)CN2C(=O)N/C(=C/c3cccn3-c3ccc(C(=O)O)cc3)C2=O)cc1,50,5,79*,.,27,-14,41*,85*
N#Cc1c(-c2ccco2)cc(-c2ccccn2)nc1N,-4,23,43*,0,20,-4,14,15
COc1ccc(NS(=O)(=O)c2ccc(NC(=S)NC(=O)c3cccc(F)c3)cc2)nn1,-12,-4,42*,-1,10,-2,21,11
Fc1cccc(/C=N/Nc2cc(N3CCOCC3)ncn2)c1,.,-1,9,-2,-1,0,.,.
CCCC(=O)Nc1ccc2nc(SCC(=O)N3CCCC3)sc2c1,3,-1,7,0,0,4,.,.
COc1ccc2ccc3c(c2c1)N=CC1(O3)N(C)c2ccccc2C1(C)C (centres undefined),-9,7,54*,1,36*,-5,62*,83*
C[C@H]1CN([C@@H](C)CO)C(=O)CCCn2nncc2CO[C@@H]1CN(C)Cc1ccncc1,.,.,.,.,.,-8,.,.
C=CCN1C(=O)/C(=C2/Sc3ccccc3N2CCCS(=O)(=O)O)SC1=S,-14,-2,35,-1,16,-5,.,.
Cc1cccc(-n2cnc3c(sc4nc(N5CCOCC5)c5c(c43)CCCC5)c2=O)c1,-11,-9,-5,0,-2,6,.,.
O=C1NC(=O)c2cc(Br)cc3cccc1c23,14,-3,8,1,7,-5,.,.
CN1CCN(C(c2ccc(Br)cc2)c2cc(Cl)c3cccnc3c2O)CC1 (centres undefined),.,-2,40*,-3,20,2,47*,106*
COc1ccc(CC(=O)N2CCN(S(=O)(=O)c3cc(Cl)ccc3Cl)CC2)cc1,.,0,-7,.,0,-6,.,.
NC(=S)N/N=C/c1ccc(-n2nncc2-c2ccc(Cl)cc2)cc1,.,2,7,1,6,4,.,.
CCCCN1CCNC[C@@H]1c1ccccc1,.,-6,1,.,3,-2,.,.
CC1(C(=O)NS(=O)(=O)c2ccccc2Cl)CCN1C(=O)Cc1ccccc1Cl (centres undefined),.,.,.,.,.,-9,.,.
CCC(NS(=O)(=O)c1cccs1)c1ccc(C)cc1 (centres undefined),.,-5,1,.,0,-13,.,.
CN(C)Cc1c(O)ccc2cc(-c3nc4ccccc4n3C)c(=O)oc12,.,22,64*,-3,52*,-19,27,33
O=C(O)CN1C(=O)/C(=C\c2cc(Br)ccc2OCc2ccccc2F)SC1=S,.,-5,46*,-2,18,-13,20,25
SMILES,EBV gp42 inh,GLD-1 RNA inh,MCL1-BIM inh,MEX-5 binding,BCLXL inh,eLon inh,BCLXL inh confirm,MCL1 BIM confirm
COc1cc(NC(C)CCCN)c2ncccc2c1 (centres undefined),.,-47,53*,18,44*,2,32*,50*
CSc1nc(NCCCO)c2c3c(sc2n1)CN(C)CC3,30,3,4,-4,5,-2,.,.
C=CCN1C=CC(=O)CC1,-13,87*,131*,0,164*,4,5,-2
CN(C)CCOC(=O)c1ccc2c(c1)S(=O)(=O)c1ccccc1C2=O,-8,-1,3,0,3,3,.,.
COCCCn1c(=O)c2ccccc2n2c(=S)[nH]nc12,.,5,-25,1,-34,5,.,.
CC1(C)Cc2c(C#N)c(N3CCN(C(=O)c4ccco4)CC3)nc(-c3ccco3)c2CS1,1,8,68*,2,35*,3,27,49*
O=C1c2cccc(O)c2C(=O)c2c(O)cccc21,26,92*,158*,-5,119*,.,81*,97*
O=C(CC1Nc2ccccc2NC1=O)c1ccccc1 (centres undefined),0,-25,46*,?,15,.,-11,-21
ClCc1nc2ccccc2n1Cc1ccccc1,.,57*,160*,-66*,129*,10,54*,79*
NS(=O)(=O)c1ccc(NC(=O)COC(=O)CCc2ccccc2)cc1,-15,1,-9,0,-11,-9,.,.
O=C(Cc1sc(Nc2ccccc2)nc1-c1ccccc1)NCc1ccccn1,7,-9,-3,2,0,-24,.,.
Cn1c(SCC(=O)Nc2nncs2)nnc1C1CC1,.,9,46*,-3,14,-4,11,29
CCCOc1ccc(CNC(=S)Nc2ccccc2)cc1Cl,.,5,42*,2,7,6,7,9
CN1C(=O)c2cccc3c(Cl)ccc(c23)C1=O,2,4,10,-2,7,4,.,.
O=c1c(O)cccc2cc(O)c(O)c(O)c12,82*,22,109*,-37*,86*,15,85*,103*
C=CCN=c1scc(-c2ccco2)n1/N=C/c1ccc(O)c(O)c1O,-4,1,50*,-28*,14,10,29,78*
CCn1c(SCC(=O)c2ccc(O)c(O)c2)nnc1-c1ccccc1,8,9,13,-3,1,-1,.,.
